Rows were chosen to be rich in hits. Some 2.1% of all compounds tested hit in one or more screens of this group.
aSyn yeast inh = rescues yeast growth from alpha-synuclein toxicity; Yeast expressing alpha-synuclein, growth rescue, BacTiter-Glo, 24 h; Potency, µM (highest dose often 46.1 µM), for the others: at the highest dose growth rescue (activation), actives largely listed as activators; 370,000 compounds, 0.14% hits; note: % of control where 0% means no effect; nearly all actives have a fitted effect of over 65% in size
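Rescue of yeast growth: cells expressing toxic alpha-synuclein, induced in galactose at OD600 0.02, incubated with compound 24 h at 30 C. ATP luminescence quantified growth; inhibitors of toxicity appear as activators.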
TDP-43 yeast inh = rescues yeast growth from TDP-43 toxicity; TDP-43 expressing yeast growth rescue, BacTiter-Glo, 24 h; Potency, µM (series often up to 46.1 µM), without a hit: top-dose growth rescue (activation), hits mostly activators; 410,000 compounds, 1.8% hits; note: % of control where 0% means no effect; nearly all actives have a fitted effect of over 50% in size
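Galactose-induced TDP-43 yeast, OD600=0.02, compound pinned; 24 hr, 30 deg C; BacTiter-Glo luminescence for growth. Inhibitors of TDP-43 toxicity read as activators.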
FUS suppressor = rescues growth of FUS-expressing yeast; S. cerevisiae FUS-expressing, growth rescue, OD600, 24 h; Potency, µM (top dose mostly 76.6 µM), hits mostly activators; 390,000 compounds, 0.24% hits;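 note: plate controls were DMSO vehicle for no effect and reference control for full effect; nearly all actives have a fitted effect of over 55% in size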
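Quantitative HTS measuring growth restoration of FUS-toxic yeast. Galactose-induced cells (OD 0.005) were exposed 24hr at 30C to compounds at several concentrations, then absorbance at 600 nm was recorded.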
Abeta yeast res = restores growth of yeast expressing A-beta42 peptide | AID 1347071 | yeast expressing A-beta42, growth rescue, OD600, 48 h; response scale: 0% DMSO, 100% iron-clioquinol control | Potency, µM (titrated, usually from 46.1 µM), most hits filed as activators | 410,000 compounds, 0.063% hits; note: nearly all actives have a fitted effect of over 55% in size
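Yeast A-beta toxicity model in growth medium with pinned compounds, 48 h at 30 C; growth read as absorbance at 600 nm. Normalized to FeCl3/clioquinol equimolar mix (positive) and DMSO (negative).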
The depositor's hits bear a star; i = inactive; ? = inconclusive; · = no result shown; ! = a repeat was not active; [ ] = dose if it differs, or a comment. Calls come from the whole dose curve; as a rule, active = well fitted curve in the direction sought with a large enough effect; inconclusive = small, poorly fitted or top-dose-only effect, or another doubt; inactive = no such curve, though single readings can be large; an effect the other way counts as inactive or inconclusive. Potency is the fitted concentration of half-maximal effect.

SMILES | aSyn yeast inh | TDP-43 yeast inh | FUS suppressor | Abeta yeast res
CC(C)CNC(=O)OCc1cn(Cc2ccc(Cl)cc2)nn1 | · | · | i | ·
COc1ccc(/C=N/Nc2cc(C)nc(-n3nc(C)cc3C)n2)cc1 | ? | 20µM* | i | i
CC(C)(C)c1cnnn1-c1ccc(C(=O)CCl)cc1 | -9.3% | 8.91µM* | i | i
C/C=C/C1=CC(=O)C[C@H](c2ccc(OC)c(OC)c2)C1 | 2.8% | 29.1% | i | i
COc1ccc(-c2nnc3sc(COc4ccccc4)nn23)cc1 | 7.1% | 2.82µM* | i | i
C[C@@H](O[Si](c1ccccc1)(c1ccccc1)C(C)(C)C)[C@H]1C(=O)N[C@H](Cc2cn(S(=O)(=O)c3ccccc3)c3ccccc23)C(=O)N1C | · | · | i | ·
Cn1c(=O)c2c(-c3ccc(Br)cc3)n(Cc3ccc(F)cc3)cc2n(C)c1=O | · | 5.8% | i | i
Cc1noc(C)c1COc1ccc(C(=O)N2CCN(c3cccc(Cl)c3)CC2)cc1 | 10.3% | 22.4µM* | i | i
CC(C)c1ccccc1NC(=O)CN1C(=O)c2cccc3cccc1c23 | · | 25.0% | i | i
COc1cc(CNc2ncnc3c2ncn3[C@H]2CN(Cc3cccc(C(F)(F)F)c3)C[C@@H](COC(C)=O)O2)cc(OC)c1OC | 0.8% | 17.5% | 20µM* | i
CSc1ccc(C2C(C#N)=C(N)Oc3c2ccc(=O)c2c(C)oc(C)c32)cc1 (configuration not stated) | ? | -31.1% | 22.4µM* | i
COc1ccc(C(=O)N2CCN(c3ccccc3OC)CC2)cc1 | 10.4% | ? | i | i
Cc1nnc(NC(=O)c2ccc(S(=O)(=O)N(C)Cc3ccccc3)cc2)o1 | ? | 17.8µM* | i | ?
C=C1CC2(CC(c3ccccc3)OC(c3ccccc3)C2)OC1=O (configuration not stated) | 6.3% | 10µM* | · | i
c1ccc(-c2cnc(-c3ccccc3)nn2)cc1 | -1.2% | 22.8% | i | i
COc1cc(N(C)C)c(OC)cc1/C=C/c1ccnc2ccccc12 | -15.4% | · | · | ·
Cc1cccc(OCc2nnc(SCC(=O)c3ccccc3)o2)c1 | 11.8% | 12.6µM* | i | i
CC(CNC(=O)c1cc(-c2ccccc2)n[nH]1)c1ccccc1 (configuration not stated) | · | 35.5µM* | i | i
CCOc1ccc(S(=O)(=O)NCC(c2cccs2)S(=O)(=O)c2ccc(C)cc2)cc1 (configuration not stated) | · | 2.82µM* | i | i
CCN1C(C(=O)c2ccccc2)=C(OC(=O)C(C)C)c2ccccc2S1(=O)=O | · | 17.8µM* | i | i
O=C(NCCc1ccc(Cl)cc1)c1cnc2n(c1=O)CCS2 | 10.7% | 35.5µM* | i | i
COc1cccc(CNc2nc3cc(-c4cscc4C)sc3c(=O)n2C)c1 | ? | 20µM* | ? | i
Cc1nc2nncn2c(NCc2ccc(F)cc2)c1C | · | 4.0% | i | i
CCOc1ccc(S(=O)(=O)N(CC(=O)Nc2ccc3c(c2)OCO3)c2ccccc2)cc1 | · | 9.3% | i | i
COc1ccc2c(c1)C[C@@H]1CC(C)(C)CN1S2(=O)=O | · | · | i | ·
SMILES | aSyn yeast inh | TDP-43 yeast inh | FUS suppressor | Abeta yeast res
COc1ccc(OCCNc2cc(N3CCOCC3)ccc2[N+](=O)[O-])cc1 | 6.3% | ? | i | i
CC(C)C1OC(CCc2ccccc2)Cc2[nH][nH]c(=O)c21 (configuration not stated) | 1.5% | 10.3% | i | i
COc1ccc(-n2nc(C(=O)N3CCN(c4cccc(C(F)(F)F)c4)CC3)c3c4ccccc4n(C)c3c2=O)cc1Cl | · | -10.3% | i | i
CC(=O)Nc1ccc(C(=O)N2CCCCC2c2cc(C(=O)Nc3cccc4c3CCCC4)no2)cc1 (configuration not stated) | 16.0% | ? | ? | i
Clc1cccc(CON/C=N/c2ncnc3sccc23)c1 | -13.5% | 3.55µM* | i | i
c1ccc(Oc2ccc(-c3ccn[nH]3)cc2)cc1 | -27.7% | 14.1µM* | i | i
Cc1ccc(-c2cc(C(=O)N3CCN(c4ccc(O)cc4)CC3)c3ccccc3n2)cc1 | 5.9% | 15.8µM* | ? | i
CC(C)CN=C(NS(=O)(=O)c1ccccc1)C(Cl)(Cl)Cl | 15.2% | 11.2µM* | ? | i
NS(=O)(=O)c1ccc(Sc2ccc3c(c2)CCC3)nc1 | -0.5% | 15.8µM* | i | i
COc1ccccc1CN(C)CC(=O)c1c(C)[nH]c2ccccc12 | 0.4% | · | · | ·
Cc1ccccc1NCc1ccc(O)c2ncccc12 | -6.8% | -14.2% | i | i
CNC(=O)c1ccc(-c2sc3nc(N4CCOCC4)c4c(c3c2N)CCCC4)o1 | -7.5% | 22.4µM* | 7.08µM* | i
COc1ccc(CC(=O)OCC(=O)NC(=O)NC23CC4CC(CC(C4)C2)C3)cc1 | 12.9% | 22.8% | i | ?
NC(=O)c1nsc(C(=O)N(CC(=O)NC2CCCCC2)Cc2ccc3c(c2)OCO3)c1N | -3.4% | · | · | ·
Clc1cc(Sc2ccc(Br)cc2)nnc1-c1ccccc1 | -13.4% | 5.01µM* | i | i
CC(C)C[C@@H]1Cc2[nH][nH]c(=O)c2[C@H](c2ccc(Cl)cc2)O1 | 21.5% | ? | i | i
C=CCn1c(SCC(=O)C(C)(C)C)nnc1-c1cccs1 | 1.5% | 7.8% | i | i
COc1cccc(-n2ccnc2SCC(=O)Nc2cccc(C)c2C)c1 | 1.6% | 15.8µM* | i | i
Cc1ccc2sc(NNC(=O)C3COc4ccccc4O3)nc2c1C (configuration not stated) | -4.4% | 7.08µM* | i | i
O=C(Cc1ccccc1)c1ccc(O)cc1 | -3.7% | 12.4% | i | ?
COc1cccc(CNc2nc3cc(-c4ccc(OC)cc4C)sc3c(=O)n2C)c1 | 17.3% | 20µM* | i | i
O=C(CN1C(=O)CC(c2ccco2)Sc2ccccc21)Nc1ccccc1F (configuration not stated) | 7.8% | 31.6µM* | i | i
COCCNc1cc(N)c([N+](=O)[O-])cc1[N+](=O)[O-] | 4.7% | 11.2µM* | i | i
O=C(Nc1c(-c2ccc(F)c(F)c2)nc2ncccn12)C1CC1 | · | · | i | ·
CCC(C)c1ccc(OCC(=O)Nc2ccc(-c3nc4ncccc4o3)cc2)cc1 (configuration not stated) | · | 13.3% | i | i
SMILES | aSyn yeast inh | TDP-43 yeast inh | FUS suppressor | Abeta yeast res
COc1ccc(/C(N)=N/OC(=O)c2ccc3c(c2)OCO3)cc1 | -7.0% | 5.62µM* | i | i
CC(=O)c1cccc(NC(=O)c2csc(-n3nc(C)cc3C(F)(F)F)n2)c1 | -4.2% | 12.6% | i | i
Cc1cccc(CCNC(=O)c2cnc3c(C)cccn3c2=O)c1 | · | 28.2µM* | i | i
CC1CCC(NC(=O)c2ccc(CS(=O)(=O)c3c(Cl)cccc3Cl)o2)CC1 (configuration not stated) | · | 35.5µM* | i | i
CCS(=O)(=O)c1ncc(Cl)c(C(=O)N2CCN(c3ccc(OC)cc3)CC2)n1 | · | 12.6µM* | i | i
O=C(NCCc1ccccc1)c1ccc(Sc2ccccc2Cl)c([N+](=O)[O-])c1 | · | · | i | ·
N/C(=N\OC(=O)c1cccs1)c1ccc(Cl)cc1 | -53.9% | -27.5% | i | i
